MCF10A rerep = DNA re-replication induction in MCF 10a cells. MCF 10A DNA re-replication, Hoechst nuclear intensity, 48 h. 2.9% of 350,000 active. Potency, µM (titrated, usually from 46.1 µM), usual class: activators; also: nearly all actives have a fitted effect of over 50% in size
p53 reactivator = mutant p53 re-activation in reporter cells | AID 504706 | H1299 p53-A138V BP100-luciferase reporter, luminescence, 24 h | Potency, µM (series often up to 92.2 µM), most hits filed as activators | 0.063% of 320,000 active; also: nearly all actives have a fitted effect of over 45% in size
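p53-null H1299 cells stably carrying temperature-sensitive p53-A138V and a BP100-luciferase reporter were pinned with compounds (4-point, 1:5 series) and held 24 hrs at 37 deg C. Luminescence was read 10 min after detection reagent.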
ELG1 genotox = inducers of genotoxicity in HEK293T ELG1-luciferase cells; AID 504466; HEK293T ELG1-luciferase reporter, luminescence, 16 h; 1.3% of 330,000 active; Potency, µM (series often up to 46 µM), hits mostly activators; also: nearly all actives have a fitted effect of over 60% in size
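Luminescence read-out: rising ELG1-luciferase signal, reflecting elevated ELG1 protein under genetic stress, flags genotoxic compounds. Cells were treated for 16 hr at 37 °C before ONE-Glo detection.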
SW480 rerep = DNA re-replication induction in SW480 cells. SW480 DNA re-replication, Hoechst DNA content imaging, 48 h. Potency, µM (titrated, usually from 46.1 µM), most hits filed as activators. 1.8% of 340,000 active. AID 624297; also: nearly all actives have a fitted effect of over 55% in size
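Image-based read-out: total Hoechst fluorescence of nuclei (405 nm excitation, 500-530 nm emission), with hits raising the fraction of high-intensity nuclei. SW480 colon cells incubated 48 hr with compounds at 37 C.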
ELG1 DNA repair = blocks ELG1-dependent DNA repair in HEK293T cells | HEK293T ELG1-luciferase reporter, luminescence, 16 h; DNA damage induced by 5-fluorouridine | Potency, µM (top dose mostly 46.1 µM), most hits filed as inhibitors | 2.3% of 330,000 active | AID 504467; also: nearly all actives have a fitted effect of over 55% in size
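HEK293T cells expressing luciferase-tagged ELG1 (2,000/well) received 5-Fluorouridine plus compound or DMSO for 16 hr at 37 °C. Luciferase was read by ONE-Glo luminescence after 30 min at room temperature.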
AT treatment = potential ataxia-telangiectasia treatments restoring KAP-1 phosphorylation. F2112 A-T fibroblasts, KAP-1 phosphorylation AlphaLISA; neocarzinostatin DNA damage 30 min before lysis. Potency, µM (titrated, usually from 57.5 µM), hits mostly activators. 0.19% of 320,000 active; also: nearly all actives have a fitted effect of over 45% in size
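ATM-like activity read as KAP-1 phosphorylation via AlphaLISA donor/acceptor antibody pairs after lysis and 6 hr at 25C. Cells were ATM-null patient fibroblasts (F2112, hTERT), dosed 60 min, then exposed to the DSB inducer NCS for 30 min.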
Large screens that a line does not name were inactive. Hits are enriched below; roughly 7.1% of the tested compounds scored in any of these assays. Calls follow the shape of the dose curve; as a rule, active = well fitted curve in the direction sought with a large enough effect; inconclusive = small, poorly fitted or top-dose-only effect, or another doubt; inactive = no such curve, though single readings can be large; an effect the other way counts as inactive or inconclusive.

Cc1cc(NC(=O)c2ccc(S(=O)(=O)N(C)CC3CCCO3)cc2)no1 (stereo unspecified)	none
CCOC(=O)C1=C(C)Nc2ccccc2N=C1NC(=O)c1oc2ccccc2c1COC	ELG1 DNA repair 11µM
CN(C)CCSc1nnc2sc3ccccc3n12	none
CCc1cc(=O)oc2cc(O[C@@H]3O[C@H](CO)[C@@H](O)[C@H](O)[C@H]3O)c(Cl)cc12	SW480 rerep 18µM
Cc1ccc2c(c1)N(CC(=O)OC(CC(C)C)C(=O)NC1CCCC1)C(=O)CO2 (stereo unspecified)	MCF10A rerep inconclusive, ELG1 DNA repair 21µM
COC(=O)C1=C(C)Nc2sc(C(N)=O)c(N)c2C1c1ccncc1 (stereo unspecified)	MCF10A rerep inconclusive, SW480 rerep 23µM
Cc1cc(/C=C(\C#N)C(=O)N2CCCCC2)cc(C)c1O	MCF10A rerep inconclusive, SW480 rerep inconclusive
CN(CC(=O)Nc1cc(Cl)ccc1C#N)C1CCS(=O)(=O)C1 (stereo unspecified)	none
O=Cc1cn(CC(O)Cn2cc(C=O)c3ccccc32)c2ccccc12	none
COc1ccc(OC)c(-c2csc(NC(=O)C3=COCCO3)n2)c1	none
Clc1ccc(Cn2ncc3c(N4CCCCC4)ncnc32)cc1	ELG1 DNA repair inconclusive
Cc1cc(C)cc(-c2nc(-c3ccncc3)no2)c1	p53 reactivator inconclusive, ELG1 genotox 20.6µM, ELG1 DNA repair inconclusive
COc1ccc(-c2oc(=O)c3cc(OC)c(OC)cc3c2C#CCCCO)cc1	MCF10A rerep inconclusive, ELG1 DNA repair inconclusive
O=C(Nc1ccc2c(c1)OCCO2)c1ccc2nccnc2c1	MCF10A rerep 7.31µM, ELG1 genotox inconclusive, ELG1 DNA repair inconclusive
CCOC(=O)C1=C(CC)Nc2ccccc2N=C1NC(=O)Nc1ccc(Cl)c(Cl)c1	MCF10A rerep 6.5µM, SW480 rerep inconclusive, ELG1 DNA repair 18µM
O=S(=O)(NCC(c1ccco1)N1CCc2ccccc2C1)c1ccc(Br)cc1 (stereo unspecified)	MCF10A rerep 4.1µM, ELG1 genotox inconclusive (no result: AT treatment)
COc1ccc(C(=O)c2c(C(F)(F)F)oc3c2C(=O)c2ccccc2C3=O)cc1OC	MCF10A rerep inconclusive, SW480 rerep 0.73µM, ELG1 DNA repair 3.7µM (no result: AT treatment)
Cc1ccc(OCC(=O)NC2CCCC(C)C2C)c([N+](=O)[O-])n1 (stereo unspecified)	ELG1 DNA repair inconclusive
OC(CNc1ccnc2cc(Cl)ccc12)CNC1CCCCC1 (stereo unspecified)	MCF10A rerep inconclusive, SW480 rerep 23.1µM (no result: p53 reactivator, ELG1 genotox, ELG1 DNA repair, AT treatment)
COc1ccccc1N1CCN(C(=O)c2c(-c3ccccc3)noc2C)CC1	MCF10A rerep 11µM, SW480 rerep inconclusive, ELG1 DNA repair inconclusive
Cc1cc2c(c(/C=C/C(=O)c3ccccc3)c1)OC1(C=C2)Oc2ccccc2C(=O)N1C (stereo unspecified)	MCF10A rerep 5.62µM, SW480 rerep 3.66µM, ELG1 DNA repair inconclusive
O=C(O/N=C\c1ccc(N2CCCCC2)c([N+](=O)[O-])c1)c1ccc(Cl)cc1Cl	SW480 rerep inconclusive
CC(=Nc1ccc(C)cc1C)c1sc2ccccc2c1O	MCF10A rerep inconclusive, ELG1 genotox inconclusive, ELG1 DNA repair inconclusive
O=C(Nc1ccc2c(c1)OCO2)c1ccncc1	p53 reactivator inconclusive, ELG1 DNA repair inconclusive
CCN(CC(=O)Nc1ccccc1C(=O)Nc1ccccc1)Cc1nc2ccccc2c(=O)[nH]1	ELG1 DNA repair 10µM
O=C(Nc1cccc(F)c1)c1ccc2c(c1)OCO2	ELG1 genotox 5.17µM, ELG1 DNA repair inconclusive
O=C(COC(=O)c1cccs1)Nc1cccc(S(=O)(=O)N2CCCCC2)c1	none
COc1ccccc1NC(=O)C1=C(C)Nc2ncnn2C1c1ccccc1C (stereo unspecified)	SW480 rerep 4.1µM
CC(=O)c1ccc(N(CC(=O)NCCc2ccccc2)C(=O)c2csnn2)cc1	ELG1 DNA repair inconclusive
CC(=O)N1N=C(c2ccco2)CC1c1cccs1 (stereo unspecified)	none
Cc1ccc(CC(=O)Nc2ccccc2-c2ccccc2)cc1C	MCF10A rerep 9.2µM
CCN(CC)c1ccc(C=NCCNS(=O)(=O)c2ccc(C)cc2)cc1	none
Fc1ccc(OCc2cc(-c3ccccc3)no2)cc1	ELG1 genotox 21µM, ELG1 DNA repair inconclusive
COc1cccc(CN(C)CC(=O)Nc2cc3oc4ccccc4c3cc2OC)c1	ELG1 DNA repair inconclusive (no result: AT treatment)
CCc1ccc(S(=O)(=O)c2ccc(-n3nc(C)cc3N)cc2)cc1	ELG1 DNA repair inconclusive
Cn1c2ccccc2c(=O)c2ccc(C#CC3(N)CCCCC3)cc21	MCF10A rerep inconclusive, ELG1 genotox 7.3µM, SW480 rerep inconclusive, ELG1 DNA repair inconclusive, AT treatment inconclusive (no result: p53 reactivator)
COC(=O)c1ccccc1NC(=O)Nc1ccc(C(=O)N2CCCC2)cc1	none
COc1ccccc1OCC(=O)N(Cc1nc(-c2ccccc2)no1)C(C)C	SW480 rerep inconclusive
N#Cc1nc(Nc2cccc(Cl)c2)c2ncn(C3CCCC3)c2n1	MCF10A rerep inconclusive, p53 reactivator inconclusive, ELG1 genotox inconclusive, SW480 rerep inconclusive, ELG1 DNA repair inconclusive
CC(=O)c1cccc(NC(=O)/C(=C/c2ccncc2)NC(=O)c2ccccc2)c1	SW480 rerep inconclusive
Cn1nnc2cc(C(=O)Nc3ccc4ccccc4c3)ccc21	ELG1 genotox 2.31µM, ELG1 DNA repair inconclusive
O=S(=O)(Nc1cccc(S(=O)(=O)N2CCCC2)c1)c1cccc(Br)c1	MCF10A rerep inconclusive
Cc1scc(C(=O)N/N=C/c2ccco2)c1C	p53 reactivator inconclusive, ELG1 genotox inconclusive, ELG1 DNA repair inconclusive
Cc1ccccc1CN(C)CC(=O)Nc1ccccc1-c1ccccc1	MCF10A rerep 14.6µM
COc1cc(CNc2ncnc3c2[nH]c2ccc(C)cc23)cc(OC)c1	MCF10A rerep inconclusive, ELG1 DNA repair 21µM
COc1ccc(CCNC(=O)c2cc(S(=O)(=O)N3CCCCC3)ccc2Cl)cc1	MCF10A rerep inconclusive, SW480 rerep 18.4µM, ELG1 DNA repair inconclusive
CC1CCCC(C)N1C(=O)c1ccc(S(=O)(=O)NCc2ccco2)cc1 (stereo unspecified)	ELG1 DNA repair 12µM
CCc1ccc(N(CC(=O)N2CCOCC2)S(C)(=O)=O)cc1	none (no result: p53 reactivator)
CC(=O)Nc1ccc2c(c1)C(=O)c1ccccc1C2=O	p53 reactivator inconclusive, ELG1 genotox inconclusive, ELG1 DNA repair inconclusive
Cc1ccc(S(=O)(=O)Nc2cccc(C(=O)NCc3cccnc3)c2)cc1F	MCF10A rerep 2.91µM, SW480 rerep 6.51µM
O=C(N/N=C/c1c[nH]c2ccccc12)C1COc2ccccc2O1 (stereo unspecified)	MCF10A rerep 20.6µM, SW480 rerep inconclusive, ELG1 DNA repair inconclusive
CC1O[C@@H](OC2C(O)C(O)C(CO)O[C@H]2OC2C[C@]3(C)C(CC(O)C4[C@@H]([C@]5(C)CC[C@@H](C(C)(C)O)O5)CC[C@]43C)[C@@]3(C)CCC(O)C(C)(C)C23)C(O)C(O)C1O (stereo partly specified)	none
